Measured values from the supplement of paper PMC13380429.

Tested on: Vero E6 infected with SARS-CoV-2
Assay: inhibition of SARS-CoV-2 cytopathic effect; higher = more antiviral protection, active = above 15
Details: 48 h

Measured: inhibition of SARS-CoV-2 cytopathic effect

C[C@]12CC[C@@H]3c4ccc(OC(=O)c5ccccc5)cc4CC[C@H]3[C@@H]1CC[C@@H]2O [estradiol-benzoate]
inactive: 1 nM -5.16% | 8.33 nM -2.11% | 100 nM -2.68% | 833.33 nM -4.8% | 10000 nM -5.99%

Nc1n[nH]c2nnc(-c3c(-c4ccccc4)nn4ccccc34)cc12
inactive: 1 nM 0.55% | 8.33 nM -0.27% | 100 nM -1.29% | 833.33 nM 1.74% | 10000 nM -2.81%

CC(C)OC(=O)CNC(=O)[C@H](CS)NC(=O)CC[C@H](N)C(=O)O [glutathione-monoisopropyl-ester]
inactive: 1 nM -0.48% | 8.33 nM 2.43% | 100 nM -0.65% | 833.33 nM 0.55% | 10000 nM 2.32%

NS(=O)(=O)c1cc2c(cc1C(F)(F)F)NC(Cc1ccccc1)NS2(=O)=O (stereo not given) [bendroflumethiazide]
inactive: 1 nM -0.89% | 8.33 nM -3.12% | 100 nM -0.42% | 833.33 nM -1.39% | 10000 nM 0.82%

CN(C)CCOC(C)(c1ccccc1)c1ccccn1 (stereo not given) [doxylamine]
inactive: 1 nM -1.38% | 8.33 nM -0.13% | 100 nM -1.73% | 833.33 nM 1.53% | 10000 nM 1.43%

NC[C@@H]1CC[C@@H](N)[C@@H](O[C@H]2[C@H](O)[C@@H](O[C@H]3O[C@H](CO)[C@@H](O)[C@H](N)[C@H]3O)[C@H](N)C[C@@H]2N)O1 [dibekacin]
inactive: 1 nM 5.18% | 8.33 nM -1.26% | 100 nM 1.67% | 833.33 nM 2% | 10000 nM 1.51%
